Reference: PubChem BioAssay (NCATS)
“And” between values parts separate entries of the source, which are not always exact repeats. Identical values can stand only once. Records with an inconclusive call do not appear. The source made the active and inactive calls. The call rests on the fitted dose curve; in most records, active means well fitted curve in the direction sought with a large enough effect; inconclusive means small, poorly fitted or top-dose-only effect, or another doubt; inactive means no such curve, though single readings can be large or run the other way.

Experiment: qHTS Assay for Identifying Gametocytocidal Compounds (AID 743244);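 on max response: actives lower the fluorescent signal which means gametocytes are killed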
Conditions: P. falciparum 3D7 stage III-V gametocytes, alamarBlue, 72 h; max response: active compounds read low
Procedure, shortened: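 Viability read-out was resazurin reduction (alamarBlue, 24 h) measured at Ex 525/Em 598 nm. Beforehand, late-stage (III-V) 3D7 P. falciparum gametocytes at 20,000 cells/well were incubated with compound 72 h at 37C under 5% CO2.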
On the % scale 0 is the no-effect control and ±100 the full control effect; potency means the concentration at half of the fitted maximal effect.

Structure (SMILES) | Potency | max response
COc1ccc(CCN2CCC(Nc3nc4ccccc4n3Cc3ccc(F)cc3)CC2)cc1 | 3.16 µM (active) | 
O=c1c(-c2ccccc2)c1-c1ccccc1 | 3.98 µM (active) | 
C[C@]12CCC(=O)C=C1CC[C@H]1[C@@H]3CC[C@](O)(C(=O)CO)[C@@]3(C)C[C@H](O)[C@@]12F |  | 15.9% (inactive) and -1.69% (inactive)
CC(=O)CC(c1ccc([N+](=O)[O-])cc1)c1c(O)c2ccccc2oc1=O (configuration not stated) |  | 29.4% (inactive)
NC(CO)(CO)CO |  | 0.227% (inactive)
CN=C(NC#N)Nc1ccc(C2=NNC(=O)CC2C)cc1 (configuration not stated) |  | -3.79% (inactive)
CCOc1ccc(NC(=O)CC(C)O)cc1 (configuration not stated) |  | -2.08% (inactive)
CCOC(=O)[C@H](CCc1ccccc1)N[C@@H](C)C(=O)N1Cc2ccccc2C[C@H]1C(=O)O |  | 4.65% (inactive)
C/C=C(/C(=C/C)c1ccc(O)cc1)c1ccc(O)cc1 |  | -1.19% (inactive)
OCc1ccccc1O |  | 23.6% (inactive)
CCn1cc(C(=O)O)c(=O)c2cnc(N3CCCC3)nc21 |  | -1.94% (inactive)
CC[C@@H](CO)NCCN[C@@H](CC)CO |  | 6.57% (inactive)
C[C@@H]1C[C@H]2[C@@H]3CCC4=CC(=O)C=C[C@]4(C)[C@@]3(F)[C@@H](O)C[C@]2(C)[C@H]1C(=O)CO |  | 9.79% (inactive)
CN(C)CC/C=C1/c2ccccc2COc2ccc(CC(=O)O)cc21 |  | 3.04% (inactive)
NC[C@H]1O[C@H](O[C@H]2[C@H](O)[C@@H](O[C@H]3O[C@H](CO)[C@@H](O)[C@H](N)[C@H]3O)[C@H](N)C[C@@H]2N)[C@H](N)[C@@H](O)[C@@H]1O |  | -18.8% (inactive) and 4.69% (inactive)
Nc1ccc(C(=O)Nc2ccccc2N)cc1 |  | 0.176% (inactive)
CCN(CC)C(=O)/C(C#N)=C/c1cc(O)c(O)c([N+](=O)[O-])c1 |  | -6.8% (inactive)
COc1cc(C(=S)N2CCOCC2)cc(OC)c1OC |  | 7.8% (inactive)
COc1ccc(/C=C/C(=O)c2ccc(OC)cc2OC)cc1 |  | -14.8% (inactive)

Structure (SMILES) | Potency | max response
CCN(CC)CCOC(=O)C(c1ccccc1)C1CCCCC1 (configuration not stated) |  | 15% (inactive)
CN1CCN(C(c2ccccc2)c2ccccc2)CC1 |  | -1.32% (inactive)
CC1(C)O[C@@H]2[C@@H](CO[C@@]3(COS(N)(=O)=O)OC(C)(C)O[C@@H]23)O1 |  | 4.37% (inactive)
CCCC(=O)O[C@]1(C(=O)CO)CC[C@H]2[C@@H]3CCC4=CC(=O)CC[C@]4(C)[C@H]3[C@@H](O)C[C@@]21C |  | 1.99% (inactive)
COc1ccc(OC)c(C(O)CNC(=O)CN)c1 (configuration not stated) |  | -3.82% (inactive)
CCC(=O)c1c(O)cc(O)cc1O |  | 19% (inactive)
COc1c2occc2c(OC)c2c(=O)cc(C)oc12 |  | 22.1% (inactive)
O=C1OCCN1/N=C/c1ccc([N+](=O)[O-])o1 |  | 2.02% (inactive)
Cc1c(F)c(N2CCNC(C)C2)cc2c1c(=O)c(C(=O)O)cn2C1CC1 (configuration not stated) |  | -1.28% (inactive)
CC(C)n1nc(-c2cc3cc(O)ccc3[nH]2)c2c(N)ncnc21 |  | -4.02% (inactive)
CCN(CC)C(=O)N1CCN(C)CC1 |  | 0.149% (inactive)
CC(C)=CCC1C(=O)N(c2ccccc2)N(c2ccccc2)C1=O |  | -12.9% (inactive)
CC(C)(C(=O)c1cccnc1)c1cccnc1 |  | 4.59% (inactive)
CCN1CCCC1=O |  | 5.59% (inactive)
NC(=O)c1cc[n+](CC2=C(C(=O)[O-])N3C(=O)[C@@H](NC(=O)Cc4cccs4)[C@H]3SC2)cc1 |  | 1.11% (inactive)
c1ccc(OCc2ccc(CCCN3CCOCC3)cc2)cc1 |  | -2.94% (inactive)
O=C(Nc1ccc(Cl)c(Cl)c1)C1CC1 |  | 14% (inactive)
CC(C)(C)NC(=O)[C@@H]1CN(Cc2cccnc2)CCN1C[C@@H](O)C[C@@H](Cc1ccccc1)C(=O)N[C@H]1c2ccccc2C[C@H]1O |  | 5.54% (inactive)
